# Assay results as given in the supplement of paper PMC12350171.
# Where a name gives a salt, the structure may show the parent alone.
# System: Haemophilus parainfluenzae
# Test: growth AUC normalised to DMSO control (fraction of control); higher = less growth inhibition, active = hit call of the paper
# Conditions: 20 µM;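 active = AUC significantly below DMSO controls by Student t-fit with adjusted P under 0.01; inactive = not significantly reduced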
# Outline: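 Pathogens passaged twice anaerobically were inoculated at a starting OD578 of 0.01 into pre-reduced mGAM plates with drug at 20 μM and 1% DMSO, sealed with breathable membranes. Haemophilus parainfluenzae medium was supplemented with hemin and NAD. OD578 was read hourly for 24 h, with three biological replicates. Growth-curve AUC was computed by the trapezoidal rule up to the exponential-to-stationary transition and normalised to DMSO controls on the same plate.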
row,Structure (SMILES),growth AUC normalised to DMSO control
1,NS(=O)(=O)c1cc2c(cc1Cl)NCNS2(=O)=O [Hydrochlorothiazide],0.967 (inactive)
2,CCCCC(CC)CNC(=N)NC(=N)NCCCCCCNC(=N)NC(=N)NCC(CC)CCCC (configuration not stated) [Alexidine dihydrochloride],0.861 (inactive)
3,CCN1CCCC1CNC(=O)c1cc(S(N)(=O)=O)ccc1OC (configuration not stated) [Sulpiride],1.02 (inactive)
4,O=C(NCCNCC(O)COc1ccc(O)cc1)N1CCOCC1 (configuration not stated) [Xamoterol hemifumarate],0.775 (inactive)
5,CN(C)/N=N/c1[nH]cnc1C(N)=O [Dacarbazine],0.999 (inactive)
6,CN1C(=O)OC(C)(C)C1=O [Trimethadione],0.975 (inactive)
7,O=C(O)CNC(=O)C(CS)Cc1ccccc1 (configuration not stated) [Thiorphan],0.891 (inactive)
8,N[C@@H](C(=O)N[C@@H]1C(=O)N2C(C(=O)O)=C(Cl)CS[C@H]12)c1ccccc1 [Cefaclor hydrate],0.97 (inactive)
9,CO[C@@]1(NC(=O)CSCC#N)C(=O)N2C(C(=O)O)=C(CSc3nnnn3C)CS[C@@H]21 [Cefmetazole sodium salt],0.0246 (active)
10,c1ccc2c(CC3=NCCN3)cccc2c1 [Naphazoline hydrochloride],1.01 (inactive)
11,C=CC(N)CCC(=O)O (configuration not stated) [Vigabatrin hydrochloride],1.02 (inactive)
12,CC(=O)c1ccc(S(=O)(=O)NC(=O)NC2CCCCC2)cc1 [Acetohexamide],0.971 (inactive)
13,S=c1[nH]cnc2nc[nH]c12 [Mercaptopurine],0.997 (inactive)
14,N=C(N=C(N)N)N1CCOCC1 [Moroxidine hydrochloride],1 (inactive)
15,CC(C)NCC(O)COc1ccc(COCCOC(C)C)cc1 (configuration not stated) [Bisoprolol hemifumarate],1.13 (inactive)
16,CCCCNc1ccc(C(=O)OCCOCCOCCOCCOCCOCCOCCOCCOCCOC)cc1 [Benzonatate],1 (inactive)

row,Structure (SMILES),growth AUC normalised to DMSO control
1,O=C(CCCN1CCC(O)(c2ccc(Cl)cc2)CC1)c1ccc(F)cc1 [Haloperidol],0.951 (inactive)
2,CCCCOc1ccc(C(=O)CCN2CCCCC2)cc1 [Dyclonine hydrochloride],0.921 (inactive)
3,CC(Cc1cccc(C(F)(F)F)c1)NCCOC(=O)c1ccccc1 (configuration not stated) [Benfluorex],0.93 (inactive)
4,Cc1ncc([N+](=O)[O-])n1CCO [Metronidazole],0.906 (inactive)
5,CCOC1O[C@H]([C@@H](COCc2ccccc2)OCc2ccccc2)[C@H](OCc2ccccc2)[C@H]1O (some centres not stated) [Tribenoside],0.941 (inactive)
6,Cc1cnc(C(=O)NCCc2ccc(S(=O)(=O)NC(=O)NC3CCCCC3)cc2)cn1 [Glipizide],0.995 (inactive)
7,C=CC[N@@+]12CC[C@@]34c5ccccc5N5/C=C6/[C@H]7C[C@H]8[C@@]9(CC[N@@+]8(CC=C)C/C7=C/CO)c7ccccc7N(/C=C(/[C@@H](C[C@@H]31)/C(=C\CO)C2)[C@H]54)[C@@H]69 [Alcuronium chloride],1 (inactive)
8,Nc1ccc(C(=O)O)c(O)c1 [Aminosalicylic acid],1.09 (inactive)
9,COC(=O)C1=C(C)NC(C)=C(C(=O)OCC(C)C)C1c1ccccc1[N+](=O)[O-] (configuration not stated) [Nisoldipine],0.996 (inactive)
10,CNCCC=C1c2ccccc2CCc2ccccc21 [Nortriptyline hydrochloride],0.966 (inactive)
11,NC[C@@H]1O[C@H](O[C@H]2[C@@H](O)[C@H](O[C@@H]3[C@@H](O)[C@H](N)C[C@H](N)[C@H]3O[C@H]3O[C@H](CN)[C@@H](O)[C@H](O)[C@H]3N)O[C@@H]2CO)[C@H](N)[C@@H](O)[C@@H]1O [Neomycin sulfate],0.923 (inactive)
12,CC(=O)Oc1cc(C(C)C)c(OCCN(C)C)cc1C [Moxisylyte hydrochoride],0.995 (inactive)
13,Clc1cccc(Cl)c1NC1=NCCN1 [Clonidine hydrochloride],0.978 (inactive)
14,CCCCc1cc2ccccc2c(OCCN(C)C)n1 [Dimethisoquin hydrochloride],0.97 (inactive)
15,CC(C)(C)NCC(O)c1cc(O)cc(O)c1 (configuration not stated) [Terbutaline hemisulfate],1.06 (inactive)
16,COc1cc2nc(N3CCN(C(=O)C4COc5ccccc5O4)CC3)nc(N)c2cc1OC (configuration not stated) [Doxazosin mesylate],0.992 (inactive)
